Most compounds without a hit are left out; they make up all but 2.2% or so of the library.
FAK inh = FAK (human) kinase inhibition | biochemical FAK kinase activity assay | inhibition, %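 (tested at 7 µM)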 | hit rate 0.84% among 97,000; in the data active means inhibition above about 19%
Target sequence (Q05397 whole entry, looked up): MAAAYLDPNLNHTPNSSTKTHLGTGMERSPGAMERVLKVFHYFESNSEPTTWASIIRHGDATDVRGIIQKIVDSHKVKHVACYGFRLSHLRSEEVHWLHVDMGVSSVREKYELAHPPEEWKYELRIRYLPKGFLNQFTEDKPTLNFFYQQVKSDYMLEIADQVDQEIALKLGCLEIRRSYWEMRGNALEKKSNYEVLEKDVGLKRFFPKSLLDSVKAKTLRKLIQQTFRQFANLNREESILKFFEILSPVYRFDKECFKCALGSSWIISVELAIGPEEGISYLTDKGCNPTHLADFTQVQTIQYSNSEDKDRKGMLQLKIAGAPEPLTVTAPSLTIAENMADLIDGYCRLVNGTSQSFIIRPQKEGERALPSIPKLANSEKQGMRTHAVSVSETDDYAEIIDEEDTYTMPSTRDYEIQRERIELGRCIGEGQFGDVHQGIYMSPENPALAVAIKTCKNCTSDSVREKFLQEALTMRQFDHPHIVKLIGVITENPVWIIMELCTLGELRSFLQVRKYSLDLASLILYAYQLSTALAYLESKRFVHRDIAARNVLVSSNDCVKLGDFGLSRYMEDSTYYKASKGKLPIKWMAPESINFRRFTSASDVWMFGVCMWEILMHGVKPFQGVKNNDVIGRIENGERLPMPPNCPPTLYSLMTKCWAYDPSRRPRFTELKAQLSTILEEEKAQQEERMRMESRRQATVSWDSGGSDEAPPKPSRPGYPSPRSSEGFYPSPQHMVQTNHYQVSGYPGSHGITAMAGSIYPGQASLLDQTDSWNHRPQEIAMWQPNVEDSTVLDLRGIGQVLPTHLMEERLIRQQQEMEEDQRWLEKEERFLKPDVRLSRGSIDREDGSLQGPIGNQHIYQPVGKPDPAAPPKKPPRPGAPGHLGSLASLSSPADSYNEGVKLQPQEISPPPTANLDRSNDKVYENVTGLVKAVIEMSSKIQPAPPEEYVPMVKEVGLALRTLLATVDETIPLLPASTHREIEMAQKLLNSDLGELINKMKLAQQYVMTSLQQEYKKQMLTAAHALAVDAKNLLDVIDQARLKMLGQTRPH
MRP1 act = activators of MRP-1; viability increase, % at 10 µM; hit rate 0.61% among 140,000; H69AR cells + doxorubicin, viability rescue, CellTiter-Glo;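 active means viability gain under doxorubicin at or above a set limit, the compound median plus 3 SD, cut at about 4.7% in these data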;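 further: MRP-1 overexpressing cells given doxorubicin 25 µM after compound pretreatment; 18-22 h compound pretreatment then 72 h with doxorubicin before readout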
PTPN22 act = LYP (human) phosphatase activation; AID 697; hit rate 0.11% among 96,000; recombinant LYP, DiFMUP fluorescence; 0 = plate median, 100 = signal doubled; activation, % at 2 µM;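 active means activation at 2 µM above a set limit, the mean plus 5 SD, cut at about 37% in these data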
PTPN22 inh 2 = inhibitors of human LYP (PTPN22) phosphatase. Q9Y2R2. recombinant LYP catalytic domain, DiFMUP fluorescence. inhibition, % at 2 µM. hit rate 0.21% among 96,000. AID 640;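 active means inhibition at 2 µM at or above a set limit, the screen mean plus 3 SD, cut at about 24% in these data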
MRP reversal = MRP-mediated drug resistance reversal; H69AR cells + 2 uM doxorubicin, CellTiter-Glo, 72 h; differential viability (reversal), % at 10 µM; hit rate 0.04% among 85,000; AID 602;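 active means viability drop by adding the cancer drug above about 55%, with treated viability meeting a 40% cutoff, limit read from the data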;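 further: larger differential means the compound sensitizes cells more to doxorubicin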
PLAP act = activators of human placental alkaline phosphatase. P05187. purified PLAP enzyme, luminescent substrate read-out; stronger effect = higher value. activation fold at 20 µM. hit rate 1.2% among 96,000; in the data active means activation fold above about 2
Of the large screens only hits and unclear results are named; the others gave an inactive call.

Clc1cnc(N/N=C/c2ccco2)c(Cl)c1	none (no result: FAK inh, PTPN22 act, PTPN22 inh 2, MRP reversal, PLAP act)
CCOC(=O)CC(=O)CSc1nc2c(C)c(C)ccc2cc1C	PTPN22 inh 2 24.2 (no result: MRP reversal)
CCC(C)N1CC(O)=C(c2nc3ccccc3[nH]2)C1=N (stereo not given)	none
CC(C)Cn1c(N)c(C(=O)NCC2CCCO2)c2nc3ccccc3nc21 (stereo not given)	PLAP act 2
Fc1ccc2[nH]c3c(N4CCN(C5CCCCC5)CC4)ncnc3c2c1	PLAP act 2.3 (no result: FAK inh, PTPN22 act, PTPN22 inh 2)
O=C(CSc1nnc(-c2ccc(Cl)cc2Cl)n1C1CCCCC1)N1CCCC1	PLAP act 2
O=C(CCN1C(=O)/C(=C/c2cccc(Br)c2)SC1=S)NNC(=O)c1cccnc1	PLAP act 2.2 (no result: MRP reversal)
CCCn1c2c(c(O)c(C(=O)Nc3nccs3)c1=O)CCCC2	none
CC(C)(Oc1ccc(Cl)cc1)C(=O)N/N=C/c1cn[nH]c1-c1ccccc1	PLAP act 2.8 (no result: MRP reversal)
Cc1sc(NC(=O)c2ccco2)c(C(c2cccnc2)N2CCCC2)c1C (stereo not given)	none
CCCCCn1c(CN(C)Cc2ccccc2)nc2c1c(=O)n(C)c(=O)n2C	PLAP act 2
O=C(CN1CCN(S(=O)(=O)c2ccccc2)CC1)Nc1ccc2c(c1)CCC2	none (no result: FAK inh, PTPN22 act, PTPN22 inh 2, MRP reversal, PLAP act)
COc1ccccc1Nc1nc(N)nc(CSC(=S)N2CCCCC2C)n1 (stereo not given)	none (no result: FAK inh, PTPN22 act, PTPN22 inh 2, MRP reversal, PLAP act)
Cc1cccc(OCc2nc(-c3nonc3N)no2)c1C	MRP1 act 5.2 (no result: FAK inh, PTPN22 act, PTPN22 inh 2)
CC1(C)CC(=O)C2=C(C1)N(Cc1ccco1)C(=O)C2(NC(=O)c1cccnc1)C(F)(F)F (stereo not given)	none
COc1ccc(NCc2nnc(SCc3ccc(Cl)cc3)n2-c2ccccc2)cc1	none (no result: FAK inh, PTPN22 act, PTPN22 inh 2, MRP reversal, PLAP act)
CCOc1ccccc1NC(=O)NC1(C(=O)N2CCN3CCCC3C2)CCCCC1 (stereo not given)	PLAP act 2.1
O=C(NCc1ccc(Cl)cc1)C(=O)NCC(c1ccco1)N1CCOCC1 (stereo not given)	MRP1 act 9.1 (no result: FAK inh, PTPN22 act, PTPN22 inh 2, MRP reversal, PLAP act)
COc1cccc2[nH]c3c(N4CCN(Cc5ccc6c(c5)OCO6)CC4)ncnc3c12	PLAP act 2.1
Cc1cc(=O)[nH]c2ccccc12	none
CCn1c(COc2ccc(C)cc2)nnc1SCc1nc2ccccc2[nH]1	MRP1 act 7.6
Nc1ncnc2nc(SCC(=O)N3CCN(c4ccccc4)CC3)[nH]c12	none
COc1nccnc1NS(=O)(=O)c1ccc(NS(=O)(=O)c2ccc(NC(C)=O)cc2)cc1	none
CN(C)CCn1c(NC(=O)c2ccc(Cl)cc2)nc2ccccc21	PLAP act 2.3
COc1ccc(N2CCN(CC(=O)Nc3nc4c(s3)CC(C)CC4)CC2)cc1 (stereo not given)	PLAP act 2.9
Nc1nonc1-c1noc(COc2ccccc2Cl)n1	none
Cc1ccc(C(=O)CCC(=O)Nc2ccc(Cl)c(S(=O)(=O)Nc3cccc(Cl)c3)c2)cc1	MRP1 act 7.8 (no result: FAK inh, PTPN22 act, PTPN22 inh 2, MRP reversal, PLAP act)
Oc1oc(-c2ccccc2)nc1C=Nc1ccccc1	none
c1ccc(-c2nnc(SCc3nc4ccccc4[nH]3)n2Cc2ccco2)nc1	PLAP act 2.6
c1coc(Cn2c(SCc3nc4ccccc4[nH]3)nnc2-c2cnccn2)c1	PLAP act 2.2 (no result: MRP reversal)
COc1ccc(-c2n[nH]c(C(F)(F)F)c2-c2cc3ccccc3o2)c(O)c1	PLAP act 2
Cc1ccc(-c2nc3ccccc3c(=O)n2NC(=S)N(C)C)cc1	none (no result: FAK inh, PTPN22 act, PTPN22 inh 2, MRP reversal, PLAP act)
CCCn1c(Nc2ccc(Cl)cc2)nc2ccccc21	PTPN22 inh 2 38
Cc1ccc(N/N=C(\C#N)C(=N)N2CCOCC2)cc1	MRP1 act 6.5 (no result: FAK inh, PTPN22 act, PTPN22 inh 2, MRP reversal, PLAP act)
Cc1ccc(N(Cc2cc3cc(C)ccc3[nH]c2=O)S(=O)(=O)c2ccccc2)cc1	none (no result: FAK inh, PTPN22 act, PTPN22 inh 2, MRP reversal, PLAP act)
COC(=O)c1ccc(NC(=O)C2CCN(C(=O)c3cc(OC)c(OC)c(OC)c3)CC2)cc1	none
N#C/C(=C/c1ccc(N2CCCC2)c([N+](=O)[O-])c1)c1nc2ccccc2[nH]1	none (no result: MRP reversal)
CCCC(=O)Nc1ccc2c(c1)nc(CCNC(=O)c1ccccc1)n2C	PTPN22 inh 2 27
Cc1ccc2c(c1)[nH]c1c(N3CCN(Cc4ccccc4)CC3)ncnc12	none
Clc1cnc(N/N=C/c2cccs2)c(Cl)c1	MRP reversal 81
Cc1ccc(/C=N/Nc2ncc(Cl)cc2Cl)s1	PLAP act 2.8
O=C(Cn1c2ccccc2c(=O)c2ccccc21)N/N=C/c1ccc(N2CCCC2)c([N+](=O)[O-])c1	none (no result: FAK inh, PTPN22 act, PTPN22 inh 2, MRP reversal, PLAP act)
CC(C)CCNC(=O)CN(C(=O)Cn1nnc(-c2ccccc2F)n1)c1cccc2c1CCCC2	PLAP act 2.6 (no result: MRP reversal)
CCOC(=O)c1c(NC(=O)CSc2nc3nc(C)cc(C)n3n2)sc(CC)c1C	none (no result: FAK inh, PTPN22 act, PTPN22 inh 2, MRP reversal, PLAP act)
Clc1cccc(-c2nnc(SCc3nc4ccccc4[nH]3)n2Cc2ccco2)c1	PLAP act 2.2
COC(=O)Cc1ccc(NC(=S)N2CCN(c3ccc(F)cc3)CC2)cc1	none (no result: FAK inh, PTPN22 act, PTPN22 inh 2, MRP reversal, PLAP act)
CCCCNC(=S)N(C)/N=C/c1ccc(OCc2ccc(C(=O)OC)cc2)c(OC)c1	none (no result: FAK inh, PTPN22 act, PTPN22 inh 2, MRP reversal, PLAP act)
Cn1nc(C(=O)NCc2cccs2)c2ccccc2c1=O	none (no result: FAK inh, PTPN22 act, PTPN22 inh 2, MRP reversal, PLAP act)
COc1ccccc1C1CC(c2ccc(Cl)cc2)Nc2ncnn21 (stereo not given)	MRP1 act 4.8
N#C/C(C(=O)N1CCOCC1)=C1/SC(Cc2ccccc2)C(=O)N1c1ccccc1 (stereo not given)	none
CN(C)CCCNS(=O)(=O)c1ccc(N2CCC(c3ccc(Cl)cc3)=N2)cc1	PLAP act 2.3
Clc1ccc(OCc2nnc(SCc3nc4ccccc4[nH]3)n2Cc2ccco2)cc1	none
COc1ccccc1-n1cnc2cc(NCc3ccccn3)ccc21	none
CC(NC(=O)C1CCCC1)c1ccc2c(c1)OCCO2 (stereo not given)	none
CCOc1ccccc1N(CC(=O)Nc1ccccc1C(=O)NCc1ccco1)S(C)(=O)=O	none
CC(=O)/C(C#N)=C1\NC(=O)C(Cc2ccccc2)S1 (stereo not given)	MRP1 act 4.9 (no result: PLAP act)
N=C1C(c2nc3ccccc3[nH]2)=C(O)CN1c1ccc(CC(=O)O)cc1	PLAP act 2.6
CCN(CC)CCNc1ncnc2c1sc1nc(N3CCOCC3)c3c(c12)CC(C)(C)SC3	none
Cc1cc(C)c(S(=O)(=O)N2CCC(C(=O)NCc3ccc(Cl)cc3Cl)CC2)c(C)c1	PLAP act 2.4
CN1CC(=O)N/C1=N\C(=O)Nc1ccc2c(c1)N(C)C(=O)CS2	PLAP act 2.8
O=C(Nc1nc2ccccc2n1Cc1ccc(Cl)cc1)c1ccco1	none (no result: FAK inh, PTPN22 act, PTPN22 inh 2)
COc1ccc(C(=O)NCc2ccc(-c3nc4ccccc4s3)cc2)cc1	MRP1 act 7.5 (no result: MRP reversal)
c1ccc(CN2CCN(c3nc(NCc4ccco4)c4ccccc4n3)CC2)cc1	PLAP act 2 (no result: MRP reversal)
Cc1oc(-c2ccccc2)cc1C(=O)Nc1cccc(C(=O)O)c1	none
O=C(N/N=C/c1ccccc1[N+](=O)[O-])c1ccc(COc2ccccc2-c2ccccc2)cc1	MRP1 act 7.3 (no result: FAK inh, PTPN22 act, PTPN22 inh 2, MRP reversal, PLAP act)
COc1ccc2o/c(=N/NC(=S)Nc3ccccc3)c(C(N)=O)cc2c1	none (no result: FAK inh, PTPN22 act, PTPN22 inh 2, MRP reversal, PLAP act)
Cc1cccc(C)c1NC(=O)CN(C)C(=O)C(c1ccccc1)c1ccccc1	none (no result: FAK inh, PTPN22 act, PTPN22 inh 2, MRP reversal, PLAP act)
